# Article PMC7862700, “An all-to-all approach to the identification of sequence-specific readers for epigenetic DNA modifications on cytosine”
# Experiments:
# Test in all cases: DAPPL (digital affinity profiling via proximity ligation, sequencing); 10 mM Tris-HCl pH 7.5, 50 mM NaCl, 1 mM DTT, 4% glycerol, room temperature, 30 min; GST-TFs on glutathione beads, 16-mer random dsDNA library, 0.1% formaldehyde crosslink after washing; high values mean tight binding
# FEV = biological target: T1, FEV (Homo sapiens, UniProt Q99581 1-238); conditions: protein: recombinant; tags: N-terminal GST; dsDNA, one strand shown
# T1 sequence: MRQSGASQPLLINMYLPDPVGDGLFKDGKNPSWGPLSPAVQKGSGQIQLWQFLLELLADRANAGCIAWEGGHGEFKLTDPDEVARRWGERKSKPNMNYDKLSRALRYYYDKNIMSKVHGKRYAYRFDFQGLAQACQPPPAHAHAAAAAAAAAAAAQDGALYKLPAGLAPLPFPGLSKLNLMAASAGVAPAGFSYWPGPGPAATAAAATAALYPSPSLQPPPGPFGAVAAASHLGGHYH
# Summary of the method: (§1)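 Binding signal is given per hexamer as its read frequency for a factor divided by its frequency in the tag-only sample. GST-fused human transcription factors were expressed in yeast, captured on glutathione beads, barcoded with DNA and pooled with that sample, then incubated with 200 nmole of a 16-mer random double-stranded DNA library in Tris/NaCl/DTT/glycerol buffer for 30 min at room temperature. The pools were then washed, crosslinked, proximity-ligated, amplified by PCR and sequenced on an Illumina NextSeq500.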
# ETV5 = ETV5 (Homo sapiens, UniProt P41161 1-510); conditions: protein: recombinant; tags: N-terminal GST; dsDNA, one strand shown
# Sequence of ETV5 (P41161 whole entry): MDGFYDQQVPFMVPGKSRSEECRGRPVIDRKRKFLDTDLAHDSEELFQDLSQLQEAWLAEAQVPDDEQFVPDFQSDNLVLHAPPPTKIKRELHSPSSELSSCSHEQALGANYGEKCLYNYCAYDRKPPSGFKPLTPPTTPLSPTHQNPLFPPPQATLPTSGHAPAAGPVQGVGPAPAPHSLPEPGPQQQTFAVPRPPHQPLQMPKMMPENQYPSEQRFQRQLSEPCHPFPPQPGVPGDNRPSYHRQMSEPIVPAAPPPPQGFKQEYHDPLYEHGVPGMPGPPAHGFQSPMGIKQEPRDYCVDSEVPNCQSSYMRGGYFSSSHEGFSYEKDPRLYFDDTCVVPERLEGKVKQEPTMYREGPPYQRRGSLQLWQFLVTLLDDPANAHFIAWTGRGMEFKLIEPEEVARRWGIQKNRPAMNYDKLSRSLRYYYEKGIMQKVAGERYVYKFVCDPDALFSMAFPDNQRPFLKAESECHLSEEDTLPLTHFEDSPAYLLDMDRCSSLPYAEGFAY
# Summary of the method: as §1
# HSF1 = HSF1 (Homo sapiens, UniProt Q00613 1-529); conditions: protein: recombinant; tags: N-terminal GST; chain copies: 3; dsDNA, one strand shown
# Sequence of HSF1 (Q00613 whole entry): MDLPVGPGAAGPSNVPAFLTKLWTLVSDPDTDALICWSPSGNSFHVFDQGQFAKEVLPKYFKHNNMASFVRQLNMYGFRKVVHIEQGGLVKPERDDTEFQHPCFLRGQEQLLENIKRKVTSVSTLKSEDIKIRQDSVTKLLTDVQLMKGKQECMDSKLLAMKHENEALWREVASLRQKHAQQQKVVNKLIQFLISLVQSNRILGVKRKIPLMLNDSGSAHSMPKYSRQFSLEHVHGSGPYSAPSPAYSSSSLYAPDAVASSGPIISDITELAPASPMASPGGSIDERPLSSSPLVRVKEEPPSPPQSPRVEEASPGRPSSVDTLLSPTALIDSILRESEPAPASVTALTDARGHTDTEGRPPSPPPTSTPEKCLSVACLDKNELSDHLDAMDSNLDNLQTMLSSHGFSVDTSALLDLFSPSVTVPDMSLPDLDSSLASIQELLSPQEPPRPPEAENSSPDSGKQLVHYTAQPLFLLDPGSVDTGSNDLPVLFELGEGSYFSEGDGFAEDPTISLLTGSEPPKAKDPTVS
# Summary of the method: as §1
# SPIC = biological target: T2, SPIC (Homo sapiens, UniProt Q8N5J4 1-248); conditions: protein: recombinant; tags: N-terminal GST; dsDNA, one strand shown
# T2 sequence: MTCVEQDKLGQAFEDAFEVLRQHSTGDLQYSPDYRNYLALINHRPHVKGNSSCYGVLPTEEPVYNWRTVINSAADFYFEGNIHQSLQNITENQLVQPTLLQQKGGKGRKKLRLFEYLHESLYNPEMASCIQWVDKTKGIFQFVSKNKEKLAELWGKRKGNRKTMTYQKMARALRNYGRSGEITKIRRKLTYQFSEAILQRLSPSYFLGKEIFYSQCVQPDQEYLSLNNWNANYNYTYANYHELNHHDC
# Summary of the method: as §1
# ELF4 = ELF4 (Homo sapiens, UniProt Q99607 1-663); conditions: protein: recombinant; tags: N-terminal GST; dsDNA, one strand shown
# Sequence of ELF4 (Q99607 whole entry): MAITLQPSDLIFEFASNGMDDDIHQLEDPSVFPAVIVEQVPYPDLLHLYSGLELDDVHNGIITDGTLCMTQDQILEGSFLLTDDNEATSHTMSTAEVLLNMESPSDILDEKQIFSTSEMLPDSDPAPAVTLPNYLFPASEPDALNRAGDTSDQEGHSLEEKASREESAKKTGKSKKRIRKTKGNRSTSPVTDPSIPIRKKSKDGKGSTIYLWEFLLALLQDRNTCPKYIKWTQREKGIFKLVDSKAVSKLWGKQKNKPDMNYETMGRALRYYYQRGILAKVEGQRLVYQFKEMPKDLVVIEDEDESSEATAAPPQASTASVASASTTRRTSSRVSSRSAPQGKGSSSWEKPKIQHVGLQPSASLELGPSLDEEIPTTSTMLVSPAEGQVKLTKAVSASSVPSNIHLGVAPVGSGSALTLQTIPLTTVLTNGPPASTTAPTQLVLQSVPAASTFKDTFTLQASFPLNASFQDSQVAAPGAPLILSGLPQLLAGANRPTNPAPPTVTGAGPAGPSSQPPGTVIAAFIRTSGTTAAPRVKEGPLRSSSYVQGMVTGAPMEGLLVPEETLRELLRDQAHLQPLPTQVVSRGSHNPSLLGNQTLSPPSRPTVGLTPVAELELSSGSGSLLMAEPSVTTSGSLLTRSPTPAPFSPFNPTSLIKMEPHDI
# Summary of the method: as §1
# ELK4 = biological target: T3, ELK4 (Homo sapiens, UniProt P28324-2 1-405); conditions: protein: recombinant; tags: N-terminal GST; dsDNA, one strand shown
# T3 sequence: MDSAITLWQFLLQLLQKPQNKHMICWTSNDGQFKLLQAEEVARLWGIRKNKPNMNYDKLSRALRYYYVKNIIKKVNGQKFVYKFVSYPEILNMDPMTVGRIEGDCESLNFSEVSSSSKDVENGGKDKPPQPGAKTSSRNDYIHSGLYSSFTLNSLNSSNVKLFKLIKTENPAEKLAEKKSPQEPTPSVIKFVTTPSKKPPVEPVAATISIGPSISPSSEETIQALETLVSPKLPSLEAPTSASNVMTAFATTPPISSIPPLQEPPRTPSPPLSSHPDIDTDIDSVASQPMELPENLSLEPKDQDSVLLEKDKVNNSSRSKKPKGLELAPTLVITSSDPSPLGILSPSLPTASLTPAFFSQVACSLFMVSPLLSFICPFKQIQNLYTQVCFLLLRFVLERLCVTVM
# Summary of the method: as §1
# ETV2 = biological target: T4, ETV2 (Homo sapiens, UniProt O00321 1-342); conditions: protein: recombinant; tags: N-terminal GST; dsDNA, one strand shown
# T4 sequence: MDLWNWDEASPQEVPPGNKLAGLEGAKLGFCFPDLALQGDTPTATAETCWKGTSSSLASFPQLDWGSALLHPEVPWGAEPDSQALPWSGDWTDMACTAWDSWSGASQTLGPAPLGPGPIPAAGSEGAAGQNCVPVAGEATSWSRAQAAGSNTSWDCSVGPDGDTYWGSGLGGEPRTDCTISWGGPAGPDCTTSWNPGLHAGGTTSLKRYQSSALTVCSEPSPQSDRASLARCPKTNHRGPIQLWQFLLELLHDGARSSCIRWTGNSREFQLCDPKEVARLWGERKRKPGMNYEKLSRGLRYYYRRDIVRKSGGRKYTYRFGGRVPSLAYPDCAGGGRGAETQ
# Summary of the method: as §1
# ELF3 = biological target: T5, ELF3 (Homo sapiens, UniProt P78545 1-371); conditions: protein: recombinant; tags: N-terminal GST; dsDNA, one strand shown
# T5 sequence: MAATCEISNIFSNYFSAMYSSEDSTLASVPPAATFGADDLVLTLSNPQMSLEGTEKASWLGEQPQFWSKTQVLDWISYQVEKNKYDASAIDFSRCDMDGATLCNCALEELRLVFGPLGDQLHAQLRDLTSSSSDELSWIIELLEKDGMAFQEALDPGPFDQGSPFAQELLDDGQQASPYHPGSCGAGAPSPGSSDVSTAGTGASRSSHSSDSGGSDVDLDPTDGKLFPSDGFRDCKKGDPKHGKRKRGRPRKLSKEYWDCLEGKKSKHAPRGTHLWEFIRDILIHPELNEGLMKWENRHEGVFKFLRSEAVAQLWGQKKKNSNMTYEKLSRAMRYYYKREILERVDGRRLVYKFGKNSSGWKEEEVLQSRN
# Summary of the method: as §1
# CRX = CRX (Homo sapiens, UniProt O43186 1-299); conditions: protein: recombinant; tags: N-terminal GST; dsDNA, one strand shown
# Sequence of CRX (O43186 whole entry): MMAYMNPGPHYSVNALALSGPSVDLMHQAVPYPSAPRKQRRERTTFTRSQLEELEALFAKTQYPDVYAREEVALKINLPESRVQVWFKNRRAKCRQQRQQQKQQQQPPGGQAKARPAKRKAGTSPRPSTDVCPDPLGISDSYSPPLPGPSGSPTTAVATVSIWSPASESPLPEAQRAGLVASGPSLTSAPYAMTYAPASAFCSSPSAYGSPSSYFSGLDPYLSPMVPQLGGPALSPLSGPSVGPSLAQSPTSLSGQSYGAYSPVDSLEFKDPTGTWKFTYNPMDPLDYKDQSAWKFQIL
# Summary of the method: as §1
# ETV1 = ETV1 (Homo sapiens, UniProt P50549 1-477); conditions: protein: recombinant; tags: N-terminal GST; dsDNA, one strand shown
# Sequence of ETV1 (P50549 whole entry): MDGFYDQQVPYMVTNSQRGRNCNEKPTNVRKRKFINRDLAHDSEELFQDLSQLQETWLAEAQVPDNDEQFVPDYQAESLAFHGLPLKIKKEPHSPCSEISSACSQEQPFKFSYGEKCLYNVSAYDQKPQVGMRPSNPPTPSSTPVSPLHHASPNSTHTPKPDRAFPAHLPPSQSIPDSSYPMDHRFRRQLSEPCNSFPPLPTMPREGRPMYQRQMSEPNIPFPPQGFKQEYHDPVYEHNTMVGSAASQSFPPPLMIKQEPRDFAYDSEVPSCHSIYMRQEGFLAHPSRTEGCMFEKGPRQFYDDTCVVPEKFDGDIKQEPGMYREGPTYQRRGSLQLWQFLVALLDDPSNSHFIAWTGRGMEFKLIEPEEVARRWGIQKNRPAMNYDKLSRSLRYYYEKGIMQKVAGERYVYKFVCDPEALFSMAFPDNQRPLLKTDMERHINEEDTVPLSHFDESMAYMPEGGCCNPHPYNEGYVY
# Summary of the method: as §1
sequence,measurement,setting,value
ATGCAA,binding signal,FEV,"1.23 fold enrichment (6-mer frequency, TF over GST control)"
same,binding signal,ETV5,"1.25 fold enrichment (6-mer frequency, TF over GST control)"
same,binding signal,HSF1,"1.08 fold enrichment (6-mer frequency, TF over GST control)"
same,binding signal,SPIC,"1.11 fold enrichment (6-mer frequency, TF over GST control)"
same,binding signal,ELF4,"1.25 fold enrichment (6-mer frequency, TF over GST control)"
same,binding signal,ELK4,"1.32 fold enrichment (6-mer frequency, TF over GST control)"
same,binding signal,ETV2,"1.26 fold enrichment (6-mer frequency, TF over GST control)"
same,binding signal,ELF3,"1.36 fold enrichment (6-mer frequency, TF over GST control)"
same,binding signal,CRX,"1.07 fold enrichment (6-mer frequency, TF over GST control)"
same,binding signal,ETV1,"1.26 fold enrichment (6-mer frequency, TF over GST control)"
